TDP1 inh: blocks human tyrosyl-DNA phosphodiesterase 1 | AID 485290 | 350,000 compounds, 0.28% hits | Potency, µM (titrated, usually from 130 µM), without a hit: at the top dose activity change, negative = inhibition, most hits filed as inhibitors | recombinant TDP1, AlphaScreen DNA substrate cleavage | Q9NUW8; also: % is scaled to controls: 0 for no effect and ±100 for the full control effect; nearly all actives have a fitted effect of over 40% in size
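Steps: enzyme plus compound, 15 min RT; add biotin/phosphotyrosine-FITC oligonucleotide (15 nM final), react 5 min; add donor/acceptor beads (10 ug/ml final), 10 min; read AlphaScreen. Tdp1 at 1 nM final.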
ClpP mod: qHTS Assay for Activators of ClpP | purified B. subtilis ClpP, FRET peptide cleavage, 20 min | Potency, µM (top dose mostly 57.5 µM), without a hit: at the top dose activity change, negative = active | ATP-dependent Clp protease proteolytic subunit (Bacillus subtilis (strain 168)), P80244 | 340,000 compounds, 1.9% hits | AID 651965, 2013; active = well fitted falling curve with a large enough effect; inconclusive = small, poorly fitted or top-dose-only effect; inactive = no such curve, though single readings can be large or run the other way; also: the source files actives as falling curves though it sought activators and does not explain the sign; nearly all actives have a fitted effect of over 65% in size
Target sequence (P80244 whole entry, looked up): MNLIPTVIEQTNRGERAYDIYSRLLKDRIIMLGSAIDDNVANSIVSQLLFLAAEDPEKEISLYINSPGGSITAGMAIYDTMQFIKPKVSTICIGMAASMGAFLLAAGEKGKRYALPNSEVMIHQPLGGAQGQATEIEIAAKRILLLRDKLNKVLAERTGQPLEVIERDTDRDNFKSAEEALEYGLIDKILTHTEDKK
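Purified B. subtilis ClpP, 10 microg/mL final in Tris/HCl pH8 with KCl, BSA, glycerol and Tween-20, cleaved an Abz/nitrotyrosine-quenched decapeptide. Fluorescence (ex 320, em 430) was read at 0 and 20 min at room temperature. Delta was normalized to 5.8 microM ADEP and DMSO/no-enzyme controls.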
TDP1 cell noCPT: qHTS for Inhibitors of human tyrosyl-DNA phosphodiesterase 1 (TDP1): qHTS in cells in absence of CPT. DT40 Tdp1-/- hTDP1 cells, no CPT, ATP luminescence, 48 h. Potency, µM (series often up to 46.2 µM), inactives show at the highest dose activity change, negative = growth inhibition, actives largely listed as inhibitors. 420,000 compounds, 15% hits; also: % is scaled to controls: 0 for no effect and ±100 for the full control effect; nearly all actives have a fitted effect of over 55% in size
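DT40 Tdp1-/-;hTDP1 cells, no CPT (DMSO vehicle only), 400 cells/well; compounds pin-transferred; ≥48 hr, 37 °C; CellTiter-Glo 30 min RT dark, luminescence read.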
DT40 TDP1 CPT: growth inhibition of DT40 Tdp1-/-;hTDP1 cells with camptothecin (screen for TDP1 inhibitors); chicken DT40 Tdp1-/-;hTDP1 cells + 20 nM CPT, ATP luminescence, 48 h; Potency, µM (top dose mostly 46.2 µM), inactives show top-dose activity change, negative = growth inhibition, most hits filed as inhibitors; 420,000 compounds, 12% hits; AID 686979; also: % is scaled to controls: 0 for no effect and ±100 for the full control effect; nearly all actives have a fitted effect of over 55% in size
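Cell growth measured by CellTiter-Glo luminescence after a minimum 48 h, 37 C compound exposure with 20 nM CPT in Tdp1-knockout DT40 cells stably expressing hTDP1, seeded 400/well; qHTS titration format.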
Active calls of the source: *; ? = inconclusive; nt = no result shown; ! = not active in a repeat; [ ] = dose if it differs, or a comment. A selection: hits, their analogues and other compounds. The true share with any hit is near 17%. Unless noted, calls follow the shape of the dose curve; as a rule, active = well fitted curve in the direction sought with a large enough effect; inconclusive = small, poorly fitted or top-dose-only effect, or another doubt; inactive = no such curve, though single readings can be large; an effect the other way counts as inactive or inconclusive. Potency is read from the fitted curve at half-maximal effect.

SMILES	TDP1 inh	ClpP mod	TDP1 cell noCPT	DT40 TDP1 CPT
Cc1cc(C)cc(Nc2nc3ccc(C)cc3n3cnnc23)c1	nt	-2%	?	-25%
O=C1NCN(c2ccccc2)C12CCN(C(c1nnnn1Cc1ccccc1)C1CC1)CC2 (configuration not stated)	nt	0%	21µM*	?
O=c1cc(-c2ccc(O)c(O)c2)oc2c(C3O[C@H](CO)[C@@H](O)[C@H](O)[C@H]3O)c(O)cc(O)c12 (some centres not stated)	9%	-3%	-5%	-1%
O=C(CCS(=O)(=O)c1ccccc1)Nc1nnc(-c2ccco2)o1	3%	-1%	?	?
O=[As]O[As]=O (configuration not stated)	2%	nt	nt	nt
CC(=Nc1ccc2c(c1)CCC2)c1c(O)n(C)c(=O)n(C)c1=O	5%	1%	-28%	-16%
CCN1C[C@@]2(OC(=O)c3ccccc3NC(C)=O)CCC(OC)[C@@]34C5CC6C(OC)C[C@@](O)(C(CC23)[C@@H]14)C5(O)C6OC (some centres not stated)	-9%[56.1 µM]	nt	4%	-3%
COc1cc(C2c3cc4c(cc3CC3COC(=O)C32)OCO4)cc(OC)c1OC (configuration not stated)	0%	-1%	0.0052µM*	0.021µM*
COc1cccc(-n2c(SCC(=O)c3ccc(Cl)cc3)nc3c([nH]c4ccccc43)c2=O)c1	0%	-9%	4.1µM*	3.7µM*
C/C(=N\N=C(N)N)c1ccccc1	7%	nt	18µM*	?
CC(C)OC(=O)c1c(N)n(Cc2ccco2)c2nc3ccccc3nc12	5%	14µM*	?	?
O=C1NC(=O)C(CCc2ccncc2)(Cc2ccc(OCc3ccccc3)cc2)C(=O)N1	4%	-1%	-6%	9%
Cc1ccc(/C=C2/C(=O)NC(=O)N(CC3CCCO3)C2=O)s1 (configuration not stated)	-12%	-1%	?	-27%
Oc1cccc2cccnc12	11%	nt	2.6µM*	3.3µM*
Cc1ccccc1-c1nn2c(=O)cc(CN3CCN(C(=O)COc4ccccc4Cl)CC3)nc2s1	3%	-3%	8.2µM*	18µM*
Cc1ccc(-n2ncc(C(=O)N3CCN(c4ccc(Cl)cc4)CC3)c2C2CCN(C(=O)OC(C)(C)C)CC2)c(C)c1	-3%	-1%	12µM*	?
COc1ccc(C(=O)C2CCCN(Cc3cccc(C)n3)C2)c(OC)c1 (configuration not stated)	6%	nt	21µM*	?
Cn1c(O)c(Cc2cccc(Cl)c2Cl)c(=O)n(C)c1=O	nt	-1%	11%	-7%
CCc1cc2c(=O)n(C(C)C(=O)OC3CCCCC3)cnc2s1 (configuration not stated)	2%	-5%	?	?
CCOc1ccc(Nc2ncnc3c2nnn3Cc2ccccc2)cc1	nt	44%	-25%	-2%
O=[N+]([O-])CCO	0%	1%	-15%	-13%
Cc1cccc(-n2nc(C)c3c2NC(=O)CSC3c2ccccc2Cl)c1 (configuration not stated)	6%	-4%	21µM*	?
NC(CCCCCP(=O)(O)O)C(=O)O (configuration not stated)	9%[56.1 µM]	nt	nt	nt
CN(C(=O)Cc1ccc(Cl)c(Cl)c1)[C@H](CN1CCCC1)c1cccc(N=C=S)c1	14%	nt	13µM*	12µM*
BrCC(Br)C1CCC(Br)C(Br)C1 (configuration not stated)	32µM*!	1%	-21%	?
SMILES	TDP1 inh	ClpP mod	TDP1 cell noCPT	DT40 TDP1 CPT
CC(Cc1ccccc1Sc1ccc(O)cc1)N(C)C (configuration not stated)	7%	-1%	21µM*	?
O=C(C(=C1N(Cc2ccc(Cl)nc2)CCN1Cc1ccc(Cl)nc1)[N+](=O)[O-])C(Cl)Cl	nt	-1%	16µM*	?
CC(=O)N1CCN(c2ccc(OC[C@H]3CO[C@](Cn4ccnc4)(c4ccc(Cl)cc4Cl)O3)cc2)CC1	8%	-2%	6.3µM*	6.3µM*!
NC(=O)C1(N2CCCCC2)CCN(Cc2ccccc2)CC1	3%	1%	-14%	-14%
CCC(=NCc1ccco1)c1c(O)n(C2CCCCC2)c(=O)[nH]c1=O	2%	0%	?	23µM*
COc1ccc(CCNCc2ccc3c(c2)n(C)c(=O)n3C)cc1	4%	1%	-32%	?
C=CCn1c(O)c(C(C)=NCCCN(C)C)c(=O)[nH]c1=O	-3%	14µM*	25%	13%
CC(C)c1ccc(OCC(=O)N2CCN(CCc3ccccn3)CC2)cc1	7%	1%	?	-28%
COC(=O)C1=C(c2ccc(-c3ccccc3)c(F)c2)C[C@@H]2CC[C@H]1N2C(=O)N1CCCCC1	0%	-10%	1.3µM*	2.3µM*
C[N+]1([O-])[C@@H]2CC[C@H]1CC(OC(=O)C(CO)c1ccccc1)C2 (some centres not stated)	nt	nt	-29%[21.1 µM]	-3%[21.1 µM]
Oc1cc2c(cc1O)[C@H]1c3ccccc3CNC1CC2 (some centres not stated)	4%	nt	nt	nt
Cc1ccc2c(c1)C1CN(C)CCC1N2C(=O)COc1ccc(N(C)C(=O)C(C)(C)C)cc1 (configuration not stated)	2%	-3%	18µM*	?
O=C1NCN(c2ccccc2)C12CCNCC2	5%	1%	-5%	-14%
Clc1c(Cl)c(Cl)c(Cl)c(Cl)c1Cl	3%	nt	nt	nt
COc1cc(C2c3cc4c(c(O)c3CC3COC(=O)C32)OCO4)cc(OC)c1OC (configuration not stated)	1%	-2%	0.12µM*	0.092µM*
CC1=C2CC3C(CC=C4C[C@@H](O)CC[C@@]43C)[C@@H]2CC[C@]12O[C@@H]1C[C@H](C)CN[C@H]1[C@H]2C (some centres not stated)	8%	nt	-4%	12%
CC(=O)N1CCN(c2ccc(OC[C@@H]3CO[C@@](Cn4ccnc4)(c4ccc(Cl)cc4Cl)O3)cc2)CC1	16%[21 µM]	-10%	16µM*	16µM*
C=C(C)[C@@H]1CC[C@]2(C(=O)O)CC[C@]3(C)[C@H](CC[C@@H]4[C@@]5(C)CC[C@H](O)C(C)(C)[C@@H]5CC[C@]43C)[C@@H]12	-2%	1%	3.7µM*	5.8µM*

Screening data as filed in PubChem BioAssay.
